# Test results reported in PubChem BioAssay.
# Results filed as inconclusive are left out. Active and inactive are the calls of the source.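 Rule for the calls, unless noted: active = normalized viability below 100% at a tested concentration; inactive = the rest.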
# How the values were obtained:
# [1] = viability loss in pontine glioma line – cell-based, JHH-DIPG-1, MIPE4.0, CellTiter-Glo, qHTS, dose response (AID 1347062; cut-off not given, nearly all actives have AC50 up to about 27 µM;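 for AC50: cells exposed to compound for two days before readout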); conditions: JHH-DIPG-1 viability, CellTiter-Glo ATP luminescence
# [2] = viability loss in pontine glioma line – cell-based, SU-DIPG-IV, MIPE4.0, CellTiter-Glo, qHTS, dose response (AID 1347063; cut-off not given, nearly all actives have AC50 up to about 30 µM;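 note: compound exposure lasted 48 hours before the viability readout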); conditions: CellTiter-Glo ATP luminescence
# [3] = viability loss in pontine glioma line – cell-based, SU-DIPG-XIII, MIPE5.0, CellTiter-Glo, qHTS, dose response (AID 1347064; cut-off not given, nearly all actives have AC50 up to about 23 µM;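 for AC50: cells exposed to compound for 48 hours before the viability read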); conditions: CellTiter-Glo ATP luminescence
# [4] = viability loss in pontine glioma line – cell-based, SU-DIPG-XXV, MIPE5.0, CellTiter-Glo, qHTS, dose response (AID 1347065; cut-off not given, nearly all actives have AC50 up to about 26 µM;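 note: cells exposed to compound for 48 hours before ATP readout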); conditions: CellTiter-Glo ATP luminescence
# [5] = growth inhibition of DIPG cells – cell-based, MIPE4.0 library, CellTiter-Glo luminescence, qHTS (AID 1347066; cut-off not given, nearly all actives have AC50 up to about 30 µM;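 note: cells exposed to compound for 48 hours before readout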); conditions: SU-DIPG-VI viability, CellTiter-Glo ATP luminescence
# [6] = JHH-DIPG-1 glioma cell viability, MIPE5.0 library, CellTiter-Glo luminescence, qHTS (AID 1347067; cut-off not given, nearly all actives have AC50 up to about 26 µM;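 note: cells exposed to compound for 48 hours before readout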); conditions: JHH-DIPG-1 glioma viability, CellTiter-Glo ATP luminescence
# [7] = growth inhibition of DIPG cells – cell-based, MIPE5.0 library, qHTS (AID 1347068; cut-off not given, nearly all actives have IC50 up to about 30 µM); conditions: SU-DIPG-XXV viability
# [8] = viability loss with induced miR-34 in A549 – imaging, A549 dox-inducible miR-34, nuclei and caspase counts, primary screen (AID 1347080;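 active = compounds whose cell count with miR-34 switched on is under 0.7 times the count with it off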); conditions: A549 miR-34 inducible, Hoechst nuclei count, 48 h
# [9] = compounds altering HSF1 focus formation in cells – imaging, Selleck Cancer Library (AID 1347162; in the data active = plate-normalised HSF1 focus index below about 0.46); conditions: human cells, HSF1 nuclear foci imaging, at 10 µM; SSMD: measured here: HSF1 foci SSMD mean; cell count: measured here: cell number; plate-normalised HSF1 focus index: stronger effect = lower value
# [10] = MELAS cybrid and Rieske KO viability enhancers – cell-based, MELAS cybrids, Rieske KO mouse fibroblasts, CellTiter-Glo, primary screen (AID 1508586;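 active = mean z-score across replicates of 1.96 or higher in either the MELAS or the Rieske mutant cell line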;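 note: z relative to plate mean and SD of compound and empty wells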); conditions: low glucose
# [11] = drug combination growth inhibition, ovarian cancer – cell-based, oncology-focused library, rucaparib conditional, profiling panel (AID 1508598); conditions: patient-derived ovarian cancer cells, CellTiter-Glo viability, 144 h, stronger effect = lower value
# [12] = viability loss in pontine glioma line – cell-based, SU-DIPG-XIII, MIPE4.0, CellTiter-Glo, qHTS, dose response (AID 1347061; cut-off not given, nearly all actives have AC50 up to about 37 µM;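 note: cells exposed to compound for 48 hours before readout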); conditions: CellTiter-Glo ATP luminescence
smiles,measurement,setting,value
CC1(O)CC(c2nc(-c3ccc4ccc(-c5ccccc5)nc4c3)c3c(N)nccn23)C1 (stereo not given),AC50,[1],1480 nM (active)
same,AC50,[2],14800 nM (active)
same,AC50,[3],590 nM (active)
same,AC50,[4],332 nM (active)
same,AC50,[5],332 nM (active)
same,AC50,[6],11800 nM (active)
same,outcome,[7],inactive
same,fold change,"[8]; stronger effect = lower value, cell number ratio, induced over uninduced",1.03 (inactive)
same,fold change,[8]; measured here: relative caspase fold change +Dox/-Dox,0.898
same,cell count,"[8]; measured here: total cells with miR-34 induction, stronger effect = lower value",2240
same,cell count,[8]; measured here: total cells without miR-34 induction,2180
same,SSMD,[9],1.94
same,cell count,[9],6580
same,plate-normalised HSF1 focus index,[9],1.1 (inactive)
same,z-score,"[10]; MELAS cybrid survival, CellTiter-Glo 48 h, stronger effect = higher value",-0.422 (inactive)
same,z-score,"[10]; Rieske KO mouse fibroblast survival, CellTiter-Glo 72 h",0.283
same,viability,"[11]; at 0.000305 µM, OCI-C5x cells, with rucaparib 10 µM, 100% = cells with rucaparib alone",114% (inactive)
same,viability,"[11]; at 0.000305 µM, OCI-C5x cells, without rucaparib",139% (inactive)
same,viability,"[11]; at 0.000305 µM, OCI-P5x cells, with rucaparib 20 µM, 100% = cells with rucaparib alone",109% (inactive)
same,viability,"[11]; at 0.000305 µM, OCI-P5x cells, without rucaparib",106% (inactive)
same,viability,"[11]; at 0.00122 µM, OCI-C5x cells, with rucaparib 10 µM, 100% = cells with rucaparib alone",121% (inactive)
same,viability,"[11]; at 0.00122 µM, OCI-C5x cells, without rucaparib",130% (inactive)
same,viability,"[11]; at 0.00122 µM, OCI-P5x cells, with rucaparib 20 µM, 100% = cells with rucaparib alone",104% (inactive)
same,viability,"[11]; at 0.00122 µM, OCI-P5x cells, without rucaparib",104% (inactive)
same,viability,"[11]; at 0.00488 µM, OCI-C5x cells, with rucaparib 10 µM, 100% = cells with rucaparib alone",111% (inactive)
same,viability,"[11]; at 0.00488 µM, OCI-C5x cells, without rucaparib",124% (inactive)
same,viability,"[11]; at 0.00488 µM, OCI-P5x cells, with rucaparib 20 µM, 100% = cells with rucaparib alone",99.9% (active)
same,viability,"[11]; at 0.00488 µM, OCI-P5x cells, without rucaparib",105% (inactive)
same,viability,"[11]; at 0.0195 µM, OCI-C5x cells, with rucaparib 10 µM, 100% = cells with rucaparib alone",115% (inactive)
same,viability,"[11]; at 0.0195 µM, OCI-C5x cells, without rucaparib",127% (inactive)
same,viability,"[11]; at 0.0195 µM, OCI-P5x cells, with rucaparib 20 µM, 100% = cells with rucaparib alone",104% (inactive)
same,viability,"[11]; at 0.0195 µM, OCI-P5x cells, without rucaparib",106% (inactive)
same,viability,"[11]; at 0.0781 µM, OCI-C5x cells, with rucaparib 10 µM, 100% = cells with rucaparib alone",114% (inactive)
same,viability,"[11]; at 0.0781 µM, OCI-C5x cells, without rucaparib",133% (inactive)
same,viability,"[11]; at 0.0781 µM, OCI-P5x cells, with rucaparib 20 µM, 100% = cells with rucaparib alone",101% (inactive)
same,viability,"[11]; at 0.0781 µM, OCI-P5x cells, without rucaparib",113% (inactive)
same,viability,"[11]; at 0.313 µM, OCI-C5x cells, with rucaparib 10 µM, 100% = cells with rucaparib alone",133% (inactive)
same,viability,"[11]; at 0.313 µM, OCI-C5x cells, without rucaparib",57.9% (active)
same,viability,"[11]; at 0.313 µM, OCI-P5x cells, with rucaparib 20 µM, 100% = cells with rucaparib alone",88.6% (active)
same,viability,"[11]; at 0.313 µM, OCI-P5x cells, without rucaparib",96% (active)
same,viability,"[11]; at 1.25 µM, OCI-C5x cells, with rucaparib 10 µM, 100% = cells with rucaparib alone",145% (inactive)
same,viability,"[11]; at 1.25 µM, OCI-C5x cells, without rucaparib",134% (inactive)
same,viability,"[11]; at 1.25 µM, OCI-P5x cells, with rucaparib 20 µM, 100% = cells with rucaparib alone",41.3% (active)
same,viability,"[11]; at 1.25 µM, OCI-P5x cells, without rucaparib",66.2% (active)
same,viability,"[11]; at 5 µM, OCI-C5x cells, with rucaparib 10 µM, 100% = cells with rucaparib alone",168% (inactive)
same,viability,"[11]; at 5 µM, OCI-C5x cells, without rucaparib",153% (inactive)
same,viability,"[11]; at 5 µM, OCI-P5x cells, with rucaparib 20 µM, 100% = cells with rucaparib alone",7.72% (active)
same,viability,"[11]; at 5 µM, OCI-P5x cells, without rucaparib",32.8% (active)
Nc1cccc(S(=O)(=O)N2CCCN(S(=O)(=O)c3ccc4c(c3)OCCO4)CC2)c1,outcome,[12],inactive
same,outcome,[5],inactive
same,outcome,[7],inactive
C[C@@H](O)[C@H]1C(=O)N2C(C(=O)OCOC(=O)C(C)(C)C)=C(SC3CN(C4=NCCS4)C3)[C@H](C)[C@H]12,outcome,[12],inactive
same,outcome,[5],inactive
Cc1cccc(-c2nn(C(=S)Nc3ccccc3)cc2-c2ccnc3ccccc23)n1,outcome,[1],inactive
same,outcome,[2],inactive
same,outcome,[3],inactive
same,outcome,[4],inactive
same,outcome,[5],inactive
same,outcome,[6],inactive
same,outcome,[7],inactive
